Experimental findings from PubChem BioAssay are described below.

Experiment [1] in a line: yeast TOR pathway RPL19A-GFP modulators, primary screen, cell-based, S. cerevisiae, multiplex flow cytometry (AID 1862; in the data active = percent of DMSO control GFP below about 86%;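 note: lower values mimic rapamycin by blocking the RPL19A rise seen in DMSO cells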). The following applies: S. cerevisiae RPL19A-GFP strain, flow cytometry fluorescence, 3 h; at 10 µM; stronger effect = lower value. (Flow cytometry measures light scatter and fluorescence of single cells or particles in a stream.)
Experiment [2] in a line: modulators of MEP2-GFP levels in yeast, primary screen, S. cerevisiae, multiplex flow cytometry (AID 1867;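 active = GFP response, as percent of the DMSO control, above the screen-wide mean plus 3 SD, about 139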;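 note: median GFP channel fluorescence of barcode-gated MEP2-GFP cells measured by flow cytometry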). The following applies: S. cerevisiae MEP2-GFP strain, 3 h, at 10 µM, stronger effect = higher value, 100% means same as DMSO wells.
Experiment [3] in a line: modulators of CIT2-GFP expression in yeast, primary screen, S. cerevisiae, GFP fusion, multiplex flow cytometry (AID 1870;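 active = percent response above a set limit, the screen-wide mean plus 3 SD, cut at about 130% in these data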;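 note: barcoded CIT2-GFP strain pooled with four other GFP strains with rapamycin as positive control; median GFP fluorescence per well over plate mean of DMSO wells so 100% = DMSO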). Particulars: 3 h, at 10 µM, stronger effect = higher value.
A short description of experiment [4]: modulators of LAP4-GFP expression in yeast, primary screen, S. cerevisiae, multiplex flow cytometry (AID 1873;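 active = GFP signal, as percent of the solvent control, above the screen mean plus 3 SD, about 149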). Particulars: 3 h, at 10 µM, stronger effect = higher value.
Experiment [5] can be described thus: modulators of AGP1-GFP expression in yeast TOR pathway, primary screen, cell-based, multiplex flow cytometry, S. cerevisiae (AID 1887;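 active = GFP signal above the screen-wide mean plus 3 SD, that is over about 124.5% of the solvent control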;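 note: AGP1-GFP fusion strain of S. cerevisiae within a five-strain barcoded multiplex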). Particulars: 3 h, at 10 µM, stronger effect = higher value.
Experiment [6] is described as follows: inhibitors of CD8+ T cell-vesicle binding, pilot screen, LFA-1/ICAM-1 modulator project, MLPCN validation set, flow cytometry (AID 2523;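 active = response below a set limit, under 55% cells CD8-positive and vesicle-bound, and CD8 cells' 90th-percentile brightness under 279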;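 for vesicle binding response: mean PE anti-B7-1 fluorescence of CD8+ cells relative to row control; 100% = QL9-loaded vesicles with DMSO vehicle in the same plate row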). The following applies: 2C mouse CD8+ T cells, at 7 µM, stronger effect = lower value; double positive events: measured here: CD8+/vesicle+ event percentage.
In experiment [7] the target is Integrin beta-1 (Homo sapiens) + Integrin alpha-4 (Homo sapiens) (UniProt P13612+P05556). The experiment is described as follows: inhibition of HUTS-21 binding to VLA-4, pilot screen, VLA-4 allosteric modulator project, U937 cells, HUTS-21 mAb, flow cytometry, validation set (AID 2674;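 active = inhibition above 50%, about 3 SD of the validation set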;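 note: antibody binding induced by the VLA-4 ligand LDV present at three times its Kd; 0% = LDV ligand with antibody and no compound and 100% = antibody without LDV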). The following applies: HUTS-21 LIBS mAb binding, at 6.7 µM, stronger effect = higher value, binding induced by LDV ligand.
Integrin beta-1 (Homo sapiens) + Integrin alpha-4 (Homo sapiens), sequence (P05556 whole entry, looked up): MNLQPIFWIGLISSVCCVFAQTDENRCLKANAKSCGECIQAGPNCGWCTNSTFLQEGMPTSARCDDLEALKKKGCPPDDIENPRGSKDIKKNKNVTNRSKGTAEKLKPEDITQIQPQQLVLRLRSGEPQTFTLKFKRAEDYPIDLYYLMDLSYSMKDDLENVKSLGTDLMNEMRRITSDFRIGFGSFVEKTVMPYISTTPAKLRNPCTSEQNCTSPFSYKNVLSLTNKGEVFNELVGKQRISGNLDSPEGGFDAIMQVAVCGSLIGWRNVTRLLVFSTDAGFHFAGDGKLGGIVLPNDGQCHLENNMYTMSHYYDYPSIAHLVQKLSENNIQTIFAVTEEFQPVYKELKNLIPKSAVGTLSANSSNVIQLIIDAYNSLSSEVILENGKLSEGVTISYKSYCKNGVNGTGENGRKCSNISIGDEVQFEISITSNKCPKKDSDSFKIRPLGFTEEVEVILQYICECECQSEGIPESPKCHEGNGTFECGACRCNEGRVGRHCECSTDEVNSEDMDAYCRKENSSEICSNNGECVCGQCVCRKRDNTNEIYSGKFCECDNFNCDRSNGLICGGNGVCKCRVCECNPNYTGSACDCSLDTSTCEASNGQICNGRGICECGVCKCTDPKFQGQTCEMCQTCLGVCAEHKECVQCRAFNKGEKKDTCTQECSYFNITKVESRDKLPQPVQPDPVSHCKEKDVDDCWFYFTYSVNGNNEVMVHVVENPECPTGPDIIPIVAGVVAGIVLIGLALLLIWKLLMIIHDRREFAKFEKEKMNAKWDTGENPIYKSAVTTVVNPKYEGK
Integrin beta-1 (Homo sapiens) + Integrin alpha-4 (Homo sapiens), sequence (P13612 whole entry, looked up): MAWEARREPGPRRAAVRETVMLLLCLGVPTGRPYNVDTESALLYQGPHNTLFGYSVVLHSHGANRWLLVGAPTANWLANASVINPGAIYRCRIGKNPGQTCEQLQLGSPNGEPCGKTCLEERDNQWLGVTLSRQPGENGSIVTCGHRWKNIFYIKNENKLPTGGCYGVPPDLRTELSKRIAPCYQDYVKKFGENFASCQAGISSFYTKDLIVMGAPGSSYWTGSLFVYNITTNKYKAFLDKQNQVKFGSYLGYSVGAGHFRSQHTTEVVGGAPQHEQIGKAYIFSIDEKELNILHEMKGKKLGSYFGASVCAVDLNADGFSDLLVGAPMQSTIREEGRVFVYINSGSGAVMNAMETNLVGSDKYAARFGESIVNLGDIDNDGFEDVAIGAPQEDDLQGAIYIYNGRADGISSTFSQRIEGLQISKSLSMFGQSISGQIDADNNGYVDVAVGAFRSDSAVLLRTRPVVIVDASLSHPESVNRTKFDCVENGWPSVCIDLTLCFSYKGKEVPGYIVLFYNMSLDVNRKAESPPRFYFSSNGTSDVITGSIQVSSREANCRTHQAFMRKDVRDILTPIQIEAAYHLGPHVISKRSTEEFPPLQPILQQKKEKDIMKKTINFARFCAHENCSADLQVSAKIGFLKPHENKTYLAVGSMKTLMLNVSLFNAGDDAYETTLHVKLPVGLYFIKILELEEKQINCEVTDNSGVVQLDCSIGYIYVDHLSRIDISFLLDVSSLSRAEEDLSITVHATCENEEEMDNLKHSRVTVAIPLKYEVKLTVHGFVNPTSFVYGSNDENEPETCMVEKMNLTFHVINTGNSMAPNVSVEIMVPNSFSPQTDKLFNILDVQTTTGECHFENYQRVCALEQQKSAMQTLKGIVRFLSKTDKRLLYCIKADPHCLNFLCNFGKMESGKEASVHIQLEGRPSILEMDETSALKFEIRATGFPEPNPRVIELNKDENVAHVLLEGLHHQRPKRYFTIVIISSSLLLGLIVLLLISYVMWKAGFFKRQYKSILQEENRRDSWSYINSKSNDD

Experiment [8] can be described thus: superoxide lowering in aged yeast cells, pilot screen, validation compound set (AID 2706;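 active = superoxide response below 65% of plate, a cut near 3 SD across the whole screen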;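 note: yeast exposed to compound for one week at 30 degrees C before staining; 100% = mean of all compound wells on the same plate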). The following applies: S. cerevisiae aging, superoxide DHE fluorescence; at 10 µM; stronger effect = lower value.
Experiment [9] addresses Beta-adrenergic receptor kinase 1 (Homo sapiens) (UniProt P25098). The experiment is described as follows: GRK2 binders displacing RNA aptamer, biochemical, validation, human GRK2, bead flow cytometry (AID 488806;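 active = aptamer binding inhibition above 30%, about 3 SD of noise from non-fluorescent compounds; inactive = inhibition at or below 30%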). The following applies: bead-bound GRK2, FAM-aptamer displacement, at 10 µM, stronger effect = higher value.
Experiment [10] has as its target Beta-2 adrenergic receptor (Homo sapiens) (UniProt P07550). The experiment is described as follows: beta2AR agonists driving receptor internalization, pilot screen, cell-based, FAP fluorogen, flow cytometry, validation set (AID 504459;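 active = percent response above 42, roughly 3 SD of non-fluorescent test compounds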;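 note: agonist-driven loss of surface beta2AR via internalization measured by FAP dye flow cytometry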). The following applies: Am2.2-beta2AR cells, FAP surface receptor flow cytometry; at 10 µM; stronger effect = higher value.
The target of experiment [11] is AP-2 complex subunit beta (Homo sapiens) (UniProt P63010). The experiment is described as follows: inhibitors of arrestin peptide binding to AP2, pilot screen, biochemical, validation set, GST-AP2 beads, flow cytometry (AID 504541;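 active = inhibition above 54%, about 3 SD of non-fluorescent compounds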;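 note: AP2 carries R879A mutation and is captured from E. coli lysate; bead-bound FITC arrestin peptide fluorescence measuring arrestin peptide binding to AP2; 0% = DMSO wells and 100% = excess unlabeled arrestin peptide control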). The following applies: FITC arrestin peptide, at 10 µM, stronger effect = higher value, AP2 beta2 appendage fragment, R879A mutant.
AP-2 complex subunit beta (Homo sapiens), sequence (P63010 whole entry, looked up, the tested form may be a part, one chain of several): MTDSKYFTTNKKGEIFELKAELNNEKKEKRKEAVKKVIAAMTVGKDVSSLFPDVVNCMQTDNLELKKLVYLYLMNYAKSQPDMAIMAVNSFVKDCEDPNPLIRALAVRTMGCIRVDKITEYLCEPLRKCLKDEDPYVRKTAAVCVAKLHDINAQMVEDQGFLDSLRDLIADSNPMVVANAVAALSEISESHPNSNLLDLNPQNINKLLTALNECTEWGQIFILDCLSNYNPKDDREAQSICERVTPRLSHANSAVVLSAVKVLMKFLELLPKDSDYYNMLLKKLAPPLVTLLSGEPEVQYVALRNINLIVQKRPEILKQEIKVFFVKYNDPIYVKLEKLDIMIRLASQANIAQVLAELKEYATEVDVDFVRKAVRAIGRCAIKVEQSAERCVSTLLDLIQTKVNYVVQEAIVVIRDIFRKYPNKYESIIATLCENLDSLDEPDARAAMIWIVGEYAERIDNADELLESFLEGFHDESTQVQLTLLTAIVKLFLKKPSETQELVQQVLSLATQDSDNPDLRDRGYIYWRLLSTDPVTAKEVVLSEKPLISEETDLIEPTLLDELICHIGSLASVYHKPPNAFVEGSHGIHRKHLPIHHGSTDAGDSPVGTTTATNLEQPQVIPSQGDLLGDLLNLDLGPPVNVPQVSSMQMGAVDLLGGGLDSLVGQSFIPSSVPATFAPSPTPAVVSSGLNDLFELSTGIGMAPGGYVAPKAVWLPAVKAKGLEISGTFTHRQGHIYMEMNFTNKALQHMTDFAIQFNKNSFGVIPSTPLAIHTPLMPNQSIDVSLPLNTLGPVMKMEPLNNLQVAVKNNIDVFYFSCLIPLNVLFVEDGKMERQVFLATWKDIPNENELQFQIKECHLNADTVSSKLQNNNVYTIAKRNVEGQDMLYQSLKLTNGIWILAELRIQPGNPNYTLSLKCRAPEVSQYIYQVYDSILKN
Experiment [12] can be described thus: yeast V-ATPase proton transport modulators, S. cerevisiae, pHLuorin, HTS validation (AID 504600; in the data active = response above about 15%;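 note: plate controls were DMSO for no effect and reference compound for full effect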). The following applies: S. cerevisiae pHLuorin cytosolic pH, at 10 µM, stronger effect = higher value.
The test system of experiment [13] is anti-desmoglein-3 scFv antibody binding to human DSG3. The experiment is described as follows: inhibitors of anti-DSG3 scFv binding to DSG3, pilot screen, biochemical, validation compound set, bead-based, flow cytometry (AID 588368).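 Note: signal is the median channel fluorescence of bead-bound GFP antibody.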 The following applies: Protein G beads, DSG3-Fc, scFv-GFP binding, at 10 µM, stronger effect = lower value.
The nature of experiment [14]: inhibitors of fungal efflux pumps CDR1, CDR2, MDR1, pilot screen, validation compound set, multiplex, phenotypic (AID 588506;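 active = efflux inhibition above 0.42, the validation set average plus 4 SD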;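 note: Nile Red retained in cells so higher fluorescence means more efflux inhibition; 0 = negative control wells and 1 = enniatin B 25 µM full block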). Particulars: S. cerevisiae pump-expressing triplex, Nile Red efflux flow cytometry; at 10 µM; stronger effect = higher value; the pumps come from Candida albicans.
For experiment [15], the target named is ATP-binding cassette sub-family B member 6 (Homo sapiens) (UniProt Q9NP58). The experiment is described as follows: ABCB6 transporter inhibitors, pilot screen, K562-ABCB6 cells, flow cytometry, validation set (AID 588550;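 active = inhibition above the screen-wide mean plus 3 SD, about 51%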;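 note: 0% = DMSO wells and 100% = benzethonium chloride 70 µM positive control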). Particulars: K562-ABCB6 porphyrin accumulation, 1 h, at 10 µM, stronger effect = higher value.
ATP-binding cassette sub-family B member 6 (Homo sapiens), sequence (Q9NP58 whole entry, looked up): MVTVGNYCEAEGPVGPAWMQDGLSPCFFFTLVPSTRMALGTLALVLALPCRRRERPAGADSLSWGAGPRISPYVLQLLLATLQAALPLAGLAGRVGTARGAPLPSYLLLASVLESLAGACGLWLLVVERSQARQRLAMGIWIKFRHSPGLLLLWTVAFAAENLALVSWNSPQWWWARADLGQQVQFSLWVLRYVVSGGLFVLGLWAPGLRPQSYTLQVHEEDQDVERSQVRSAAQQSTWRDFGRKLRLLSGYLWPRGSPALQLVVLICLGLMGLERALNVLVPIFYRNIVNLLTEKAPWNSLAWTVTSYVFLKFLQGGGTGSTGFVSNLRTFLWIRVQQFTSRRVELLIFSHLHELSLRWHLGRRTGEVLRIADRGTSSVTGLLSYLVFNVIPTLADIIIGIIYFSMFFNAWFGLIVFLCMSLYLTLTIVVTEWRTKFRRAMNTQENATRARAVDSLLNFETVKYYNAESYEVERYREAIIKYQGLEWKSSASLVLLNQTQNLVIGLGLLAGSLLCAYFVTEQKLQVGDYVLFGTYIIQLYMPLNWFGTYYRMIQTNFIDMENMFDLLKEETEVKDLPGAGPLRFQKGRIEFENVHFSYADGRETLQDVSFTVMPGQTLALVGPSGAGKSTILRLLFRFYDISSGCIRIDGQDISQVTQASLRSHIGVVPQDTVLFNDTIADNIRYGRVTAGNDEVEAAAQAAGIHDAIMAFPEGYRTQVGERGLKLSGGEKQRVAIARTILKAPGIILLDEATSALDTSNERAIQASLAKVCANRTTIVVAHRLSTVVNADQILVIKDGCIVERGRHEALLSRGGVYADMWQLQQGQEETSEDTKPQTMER
A short description of experiment [16]: promoters of myeloid differentiation in arrested cells, primary screen, cell-based, GFP/MAC1 double positive, flow cytometry, validation set (AID 588685;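 active = differentiation response of at least 50%, scaled between solvent and reference control, from cells with both markers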;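 note: compound exposure lasts four days before antibody staining and flow analysis; 0% = DMSO wells and 100% = 5 µM fulvestrant positive control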). Particulars: ER-HoxA9 marrow cells, stronger effect = higher value, normalized: vehicle 0, fulvestrant 100.

What is called inhibition is the drop in the measured response relative to a control, in per cent.

SMILES strings stand for the structures. Inconclusive results are not listed. Activity calls are given as the source filed them.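 Rule for the calls, unless noted: active = binding below the plate cutoff, the plate median minus 3 SD, with a reading above zero; inconclusive = below the plate cutoff but reading exactly zero; inactive = the rest.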

Beta-adrenergic receptor kinase 1 (Homo sapiens), sequence (P25098 whole entry, looked up): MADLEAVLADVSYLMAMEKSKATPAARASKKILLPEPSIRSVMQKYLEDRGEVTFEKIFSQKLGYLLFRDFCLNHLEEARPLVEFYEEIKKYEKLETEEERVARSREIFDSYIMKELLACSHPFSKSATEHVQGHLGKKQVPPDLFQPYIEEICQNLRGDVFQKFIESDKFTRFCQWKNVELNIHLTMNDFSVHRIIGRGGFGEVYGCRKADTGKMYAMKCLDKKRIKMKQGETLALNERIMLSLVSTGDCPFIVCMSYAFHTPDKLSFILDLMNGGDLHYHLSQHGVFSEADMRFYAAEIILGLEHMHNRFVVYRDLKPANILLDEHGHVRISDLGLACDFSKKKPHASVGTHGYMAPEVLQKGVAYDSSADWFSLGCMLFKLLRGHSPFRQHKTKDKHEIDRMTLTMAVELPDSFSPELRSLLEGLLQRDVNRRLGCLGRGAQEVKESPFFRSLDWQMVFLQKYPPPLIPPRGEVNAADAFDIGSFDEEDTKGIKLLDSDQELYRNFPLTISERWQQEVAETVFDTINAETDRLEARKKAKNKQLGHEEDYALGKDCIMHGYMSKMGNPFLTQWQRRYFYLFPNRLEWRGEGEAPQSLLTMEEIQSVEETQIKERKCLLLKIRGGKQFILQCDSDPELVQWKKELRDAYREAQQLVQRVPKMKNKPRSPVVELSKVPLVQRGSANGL
Beta-2 adrenergic receptor (Homo sapiens), sequence (P07550 whole entry, looked up): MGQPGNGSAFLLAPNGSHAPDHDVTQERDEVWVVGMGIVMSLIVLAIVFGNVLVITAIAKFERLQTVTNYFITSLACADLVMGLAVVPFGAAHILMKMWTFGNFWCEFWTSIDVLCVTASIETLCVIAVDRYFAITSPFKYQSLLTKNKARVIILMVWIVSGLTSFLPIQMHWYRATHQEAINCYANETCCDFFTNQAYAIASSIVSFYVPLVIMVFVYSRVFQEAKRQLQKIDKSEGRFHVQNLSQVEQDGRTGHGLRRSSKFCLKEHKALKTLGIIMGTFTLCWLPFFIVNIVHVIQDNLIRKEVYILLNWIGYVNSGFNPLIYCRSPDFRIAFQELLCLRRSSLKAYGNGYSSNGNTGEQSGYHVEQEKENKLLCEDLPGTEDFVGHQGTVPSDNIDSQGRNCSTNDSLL

On to `COc1cccc2c(=O)c(C/C=C(/C)Cl)c(C)[nH]c12`, for which the percent of DMSO control GFP in [1] is 107% (inactive). Besides, the GFP response vs DMSO in experiment [2] is 103% (inactive); in experiment [4], 131% (inactive). Also, in experiment [3], the percent response of DMSO control is 101% (inactive). The GFP response, % of DMSO in [5] is 108% (inactive). The double positive events in experiment [6] was 65.6%. Besides, the vesicle binding response in [6] was 6720% (inactive). The inhibition was 6.4% (inactive) in experiment [7], -8.34% (inactive) in experiment [11] and 3% (inactive) in [15]. Besides, the superoxide response (% of plate) in experiment [8] was 107% (inactive). In [9], the aptamer binding inhibition is 3% (inactive). Moreover, the response in experiment [10] is 3.25% (inactive); in experiment [12], 3.49% (inactive). Moreover, the binding (% of control) in experiment [13] was 95.7% (inactive). Also, the efflux inhibition (fraction of control) in experiment [14] was 0.01 (inactive). In addition, the differentiation response in experiment [16] is -16.8% (inactive).
As to `COc1ccc2c(c1)[N+](C)(C)C(C)(C)C=C2C`, the percent of DMSO control GFP in experiment [1] was 105% (inactive). Further, the GFP response vs DMSO is 96.2% (inactive) in experiment [2] and 90.1% (inactive) in experiment [4]. Further, the percent response of DMSO control in experiment [3] was 111% (inactive). The GFP response, % of DMSO in experiment [5] is 99.9% (inactive). Moreover, the double positive events in [6] came to 70.1%. Also, in experiment [6], the vesicle binding response was 953% (inactive). Besides, the inhibition in experiment [7] is 15.1% (inactive); in [11], -11.1% (inactive); in [15], 5% (inactive). Moreover, in experiment [8], the superoxide response (% of plate) was 103% (inactive). The aptamer binding inhibition in experiment [9] was 2% (inactive). In addition, the response in experiment [10] was -8.39% (inactive); in experiment [12], -1.92% (inactive). In addition, the binding (% of control) in experiment [13] is 95.6% (inactive). The efflux inhibition (fraction of control) in experiment [14] was -0.04 (inactive). In experiment [16], the differentiation response was 12.9% (inactive).
On to `Cc1ccc(CN2CCN(Cc3cn[nH]c3C3CCCCC3)CC2CCO)cc1` (stereo not given), for which, in [1], the percent of DMSO control GFP was 102% (inactive). Besides, the results for the GFP response vs DMSO in experiment [2] and in [4] were 103% (inactive) and 106% (inactive), respectively. In addition, the percent response of DMSO control in [3] is 97.7% (inactive). Besides, the GFP response, % of DMSO in [5] was 122% (inactive). This compound also displayed a double positive events in experiment [6] of 58.2%. Further, the vesicle binding response in experiment [6] was 264% (inactive). In addition, the inhibition in experiment [7] is 21% (inactive); in experiment [11], 7.73% (inactive); in [15] it was 8% (inactive). The superoxide response (% of plate) in experiment [8] is 87.9% (inactive). In addition, the aptamer binding inhibition in [9] is 0% (inactive). For the same compound, the response is -22.7% (inactive) in [10] and -2.29% (inactive) in experiment [12]. Besides, the binding (% of control) in experiment [13] is 103% (inactive). In addition, the efflux inhibition (fraction of control) in experiment [14] is 0.08 (inactive). In experiment [16], the differentiation response was -5.97% (inactive).
With `Cn1c(SCC(=O)c2ccccc2)nnc1-c1ccncc1`, the percent of DMSO control GFP in [1] was 99% (inactive). Moreover, the GFP response vs DMSO in experiment [2] was 103% (inactive); in experiment [4] it was 112% (inactive). In addition, in [3], the percent response of DMSO control is 99.6% (inactive). Besides, in experiment [5], the GFP response, % of DMSO is 107% (inactive). In [6], this compound registered a double positive events of 61.9%. In addition, in experiment [6], the vesicle binding response was 157% (inactive). Also, the values for the inhibition in [7], in [11] and in experiment [15] were 0.59% (inactive), 4.51% (inactive) and 2% (inactive), respectively. Further, the superoxide response (% of plate) in [8] is 105% (inactive). In addition, the aptamer binding inhibition in [9] is 6% (inactive). The response is -27.9% (inactive) in [10] and -4.48% (inactive) in [12]. Also, the binding (% of control) in experiment [13] is 99.2% (inactive). For the same compound, in experiment [14], the efflux inhibition (fraction of control) was -0.04 (inactive). Besides, the differentiation response in experiment [16] was 0.92% (inactive).
Turning to `COc1ccc(C(C)=O)c2c1OCCO2`, in experiment [1], the percent of DMSO control GFP is 100% (inactive). Further, the GFP response vs DMSO is 94.1% (inactive) in experiment [2] and 88.7% (inactive) in experiment [4]. Further, the percent response of DMSO control in experiment [3] was 91.9% (inactive). The GFP response, % of DMSO in experiment [5] is 97.2% (inactive). The same compound registered a double positive events in experiment [6] of 65.9%. Besides, the vesicle binding response in experiment [6] was 891% (inactive). Besides, the inhibition in experiment [7] was -2.53% (inactive); in experiment [11], 14.1% (inactive); in experiment [15], 11% (inactive). Moreover, in [8], the superoxide response (% of plate) is 97.6% (inactive). Further, the aptamer binding inhibition in [9] is 1% (inactive). Besides, the response in experiment [10] is 3.38% (inactive); in experiment [12] it was 0.17% (inactive). Also, the binding (% of control) in experiment [13] is 99.5% (inactive). In addition, the efflux inhibition (fraction of control) in experiment [14] was -0.07 (inactive). The differentiation response in experiment [16] is -1.71% (inactive).
